C-LANA FP – inhibitors of KSHV C-LANA binding to DNA, primary screen, biochemical, fluorescence polarization, FAM-LBS DNA, MBP-C-LANA, single point; Kaposi's sarcoma herpesvirus LANA C-terminal domain (residues 932-1162) DNA binding; inhibition, % at 9 µM; hit rate 0.078% among 340,000; AID 504423, 2011;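 active means highest replicate inhibition at or above 60% at 9 µM, even if other replicates fall short; inactive means all replicates below 60% inhibition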;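 further: 0% = neutral control wells and 100% = 4 µM acridine orange control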
RTF Ca sens act – cardiac RTF calcium sensitivity activators, primary screen, biochemical, IANBD-TnC fluorescence, EC20 calcium. Troponin I, cardiac muscle (Homo sapiens) + Troponin T, cardiac muscle (Homo sapiens) + …. hit rate 0.24% among 340,000. IANBD-labeled TnC RTF fluorescence at EC20 calcium; 0% EC20 calcium, 100% full calcium. AID 493008, 2010. activation, % at 7.2 µM;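 active means activation above the mean over all tested compounds plus 3 SD, cut at about 30% in these data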;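 further: rise in fluorescence read as greater calcium sensitivity of cardiac thin filaments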
RTF Ca sens inh – cardiac RTF calcium sensitivity inhibitors, primary screen, biochemical, IANBD-TnC fluorescence, EC70 calcium; inhibition, % at 7.15 µM; Troponin I, cardiac muscle (Homo sapiens) + Troponin T, cardiac muscle (Homo sapiens) + …; IANBD-labeled cardiac RTF, Ca2+ fluorescence; hit rate 0.12% among 340,000;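 active means inhibition above the mean inhibition of all tested compounds plus 3 SD, cut at about 17% in these data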;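 further: assay run at fixed EC70 calcium of 1.6 mM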
eLon inh – inhibitors of E. coli Lon protease, primary screen, biochemical, fluorescence polarization; P0A9M0; inhibition, % at 7.94 µM; purified E. coli Lon protease; hit rate 0.42% among 360,000; AID 602123, 2011; in the data active means inhibition above about 13%, passing the limit was not always enough;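 further: 0% = enzyme with probe and DMSO and 100% = no enzyme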
Keap1 Nrf2 FP – Keap1-Nrf2 protein-protein interaction inhibitors, primary screen, biochemical, fluorescence polarization, single point; Keap1 Kelch-Nrf2 peptide fluorescence polarization, 1536-well; inhibition, % at 9.4 µM; AID 504523, 2011; Kelch-like ECH-associated protein 1 (Homo sapiens), Q14145; hit rate 0.15% among 340,000; in the data active means inhibition above about 12%;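 further: human Keap1 Kelch domain with fluorescein labeled Nrf2 9mer peptide probe; 0% = neutral control wells and 100% = peptide positive control; higher means more block of Keap1 binding to Nrf2 peptide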
Target sequence (Q14145 whole entry, looked up, the tested form may be a part): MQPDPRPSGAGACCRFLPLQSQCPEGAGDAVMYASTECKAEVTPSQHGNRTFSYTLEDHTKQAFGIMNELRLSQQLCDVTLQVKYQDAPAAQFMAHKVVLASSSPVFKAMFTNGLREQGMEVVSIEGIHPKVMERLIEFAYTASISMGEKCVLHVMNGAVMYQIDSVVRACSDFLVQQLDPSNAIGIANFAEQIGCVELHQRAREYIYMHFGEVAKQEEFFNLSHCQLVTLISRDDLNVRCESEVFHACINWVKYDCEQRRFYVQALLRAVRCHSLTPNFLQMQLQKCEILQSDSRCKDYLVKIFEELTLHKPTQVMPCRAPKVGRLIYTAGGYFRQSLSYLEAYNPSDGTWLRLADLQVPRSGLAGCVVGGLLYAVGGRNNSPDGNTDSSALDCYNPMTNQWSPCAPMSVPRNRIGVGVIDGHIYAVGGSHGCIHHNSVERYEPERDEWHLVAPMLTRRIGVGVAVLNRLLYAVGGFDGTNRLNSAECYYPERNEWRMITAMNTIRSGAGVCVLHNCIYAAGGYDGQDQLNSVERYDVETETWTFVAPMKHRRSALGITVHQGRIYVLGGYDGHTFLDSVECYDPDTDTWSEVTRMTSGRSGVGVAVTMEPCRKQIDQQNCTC
eLon confirm – E. coli Lon protease inhibitor retest, confirmation, biochemical, fluorescence polarization; shares compounds with eLon inh; purified E. coli Lon; inhibition, % at 7.94 µM; hit rate 31% among 1,400; in the data active means inhibition above about 16%;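 further: 0% = enzyme with probe and DMSO and 100% = no enzyme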
* marks the source's active call; other numbers are inactive results; x = not tested or not shown; + = active, no number. An excerpt weighted towards active compounds, which were near 0.82% of everything screened.

SMILES | C-LANA FP | RTF Ca sens act | RTF Ca sens inh | eLon inh | Keap1 Nrf2 FP | eLon confirm
CCOC(=O)NC(=O)C(/C=N/c1sccc1C(=O)OC)=C(\C)O | 4 | x | x | 42* | 1 | 5
Cn1c(SCC(=O)NC2CCCc3ccccc32)nnc1C1CC1 (stereo unspecified) | 1 | 4 | -1 | 3 | 0 | x
CC(C)CNC(=O)COC(=O)c1c2c(nc3ccccc13)/C(=C/c1cccs1)CC2 | 1 | -2 | 3 | -10 | -1 | x
Oc1ccc(Cl)cc1N=Nc1ccccc1 | -1 | -8 | 4 | 2 | -4 | x
CCOC(=O)C1=C(COC(=O)c2ccc3ccccc3c2O)NC(=O)NC1C (stereo unspecified) | 13 | 35* | -34 | 49* | 3 | 9
CCOc1ccc(N=Cc2ccc([N+](=O)[O-])cc2)c(O)c1 | x | x | x | 43* | x | 1
O=C(NC1CCCC1)C1c2ccccc2OCC(=O)N1C1CC1 (stereo unspecified) | x | x | x | 2 | x | x
CSC1=NC(=O)/C(=C/c2ccc(SC)cc2)S1 | 4 | 2 | -6 | 25* | -7 | -4
CCCCC(=O)NC(=S)NNS(=O)(=O)c1ccccc1 | 0 | 6 | -2 | 20* | -5 | -97
Cc1cccc(NC(=O)CCN2CC(C)OC(C)C2)c1 (stereo unspecified) | 0 | 6 | -4 | -2 | -6 | x
O=C(C1CC(=O)N(c2ccc(F)cc2)C1)N1CCCCC1 (stereo unspecified) | -1 | -5 | 11 | -9 | -2 | x
CCN1C(=O)[C@H]2[C@@H](c3ccc(-c4cccc(Cl)c4)c(OC)c3)N3CCCC[C@@]3(C(=O)OC)[C@H]2C1=O | 0 | 3 | 2 | 8 | -4 | x
N#C/C(=C(/O)c1cccs1)c1nc2ccccc2[nH]1 | 0 | -1 | -9 | 16* | 0 | -8
CCC(NC(=O)c1cc(COc2ccc(F)cc2Cl)on1)c1ccncc1 (stereo unspecified) | 1 | -2 | 1 | -6 | -3 | x
COc1ccc(NS(=O)(=O)c2cccc(C(=O)NN=Cc3cc(Br)c(O)c(Br)c3)c2)cc1 | 0 | -4 | 7 | 9 | -3 | x
Cc1ccc(NC(=S)N=Nc2c(O)[nH]c3ccccc23)cc1 | 0 | 2 | -8 | 14* | -2 | -13
CCC1(O)C(=O)OCc2c1cc1n(c2=O)Cc2cc3cc(O)ccc3nc2-1 (stereo unspecified) | 12 | 27 | -34 | + | 5 | +
CC1(C)CC(=O)C(C=Nc2cccnc2)=C(O)C1 | -1 | -1 | 4 | -3 | 1 | x
CN(C(=O)C(=O)c1cn(CC(=O)N2CCCC2)c2ccccc12)C1CCCCC1 | 1 | -2 | -3 | 39* | 0 | -12
O=C(CCN1C(=O)/C(=C/c2ccc(F)cc2)SC1=S)NNC(=O)c1cccnc1 | -3 | 2 | -3 | -13 | -5 | x
COc1ccc(C2C(C(=O)c3cccs3)=C(O)C(=O)N2c2cccc(C)n2)cc1 (stereo unspecified) | 0 | 0 | 6 | -1 | -2 | x
O=C(NCCc1ccc(F)cc1)c1ccncc1 | -1 | -2 | 0 | 19* | 1 | -11
COc1ccc(C(=O)N/N=C/c2c[nH]c3ccccc23)cc1 | -7 | -5 | -4 | -4 | -4 | x
CC(C)[C@@H]1Cc2[nH]n(C)c(=O)c2[C@H](c2ccc(F)cc2)O1 | x | x | x | -3 | x | x
Cc1ccc(S(=O)(=O)N2CCOCC2)cc1C(=O)NCc1ccccc1CN1CCCC1 | -1 | -5 | -2 | 1 | -2 | x
SMILES | C-LANA FP | RTF Ca sens act | RTF Ca sens inh | eLon inh | Keap1 Nrf2 FP | eLon confirm
COC(=O)[C@@]1(Cc2ccc(F)cc2)[C@H]2c3cc(C(=O)N(C)C)n(Cc4ccc(C)c(F)c4F)c3C[C@H]2CN1C(=O)c1ccccc1 | x | x | x | 2 | x | x
COCCCn1c(=NC(=O)c2ccncc2)c(C#N)cc2c(=O)n3cccc(C)c3nc21 | 15 | 11 | -6 | 38* | 4 | 22*
CCOC(=O)C1=CN(Cc2ccco2)S(=O)(=O)N(CC)C1c1cccc(OC)c1 (stereo unspecified) | 1 | -1 | -4 | -8 | -5 | x
CCCOc1ccc(/C=C/C(=O)Nc2ccc([N+](=O)[O-])cc2)cc1 | 2 | 8 | 2 | 19* | -2 | -102
CCCCc1nc2cc(C(=O)N3CCN(c4cnccn4)CC3)ccc2o1 | -1 | 2 | -11 | 85* | 0 | -1
Nc1ccc(C(=O)O)cc1[N+](=O)[O-] | 2 | 3 | -4 | -7 | -4 | x
Cc1ccc(C=C(C#N)C(=O)c2ccccc2)cc1 | x | x | x | -5 | x | x
CC(=O)NC(CC(C)C)C(=O)O (stereo unspecified) | 0 | 1 | 1 | -5 | -2 | x
COCCN(Cc1nc2ccccc2c(=O)[nH]1)C(=O)COc1c(C)cc(Cl)cc1C | 0 | -2 | -6 | -6 | -4 | x
COC(=O)C1=C(C)NC(C)=C(C(=O)OCC2CCCO2)C1c1ccc(Cl)c([N+](=O)[O-])c1 (stereo unspecified) | 0 | 9 | -14 | -9 | 3 | x
CCc1nnc(NC(=O)C2c3ccccc3Oc3ccccc32)s1 | -2 | -1 | -1 | 19* | -6 | -32
CCc1nc2ccc(C(=O)NCCCN3CCN(c4ccccc4F)CC3)cc2nc1CC | -1 | -6 | 2 | 9 | 0 | x
Cc1cc(C)n(CC(=O)NNC(=O)CCNC(=O)c2ccccc2Cl)n1 | 0 | 5 | -6 | 3 | 2 | x
CC1(C)CC=C(NNC(=O)c2cccnc2)C(=O)C1 | 7 | 4 | -9 | 21* | 2 | -8
Cc1ccc(C2C(C(=O)c3cccs3)=C(O)C(=O)N2c2nnc(C)s2)cc1 (stereo unspecified) | 27 | 25 | -56 | 29* | 1 | 61*
COc1cccc(NC(=O)N(C)C[C@H]2Oc3ncc(Br)cc3C(=O)N([C@H](C)CO)C[C@H]2C)c1 | x | x | x | 13* | x | -11

Bioassay records from PubChem.
